Experimental data reported in PubChem BioAssay (NCI).
About 83,000 compounds went through this panel and 20% of them were active in at least one assay; those are over-represented in the sample as a whole.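 In brief: 96-well plates, 48 h treatment, single concentration, percent growth endpoint.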 Activity calls are given as the source filed them.

test system: NCI-H522 lung; experiment: NCI-60 one-dose screen, 48 h (100 = growth as untreated, 0 = no growth, -100 = all killed); details: 10 µM unless noted
Procedure: Growth inhibition of the NCI-H522 human Non-Small Cell Lung tumor cell line is measured as a screen for anti-cancer activity. Cells are grown in 96 well plates and exposed to the test compound for 48 hours. Compounds are tested at a single concentration, which is 10^-5 M for most compounds. The reported endpoint is percent growth (GI% or GIPRCNT), where numbers from 0 - 100% represent growth inhibition, and numbers from -100% - 0 represent cell death. For example, a value of 40 represents 60% growth inhibition. A value of 0 means no net growth occurred over the course of the experiment. A value of -40 indicates 40% of cells at the beginning of the experiment died by the end of the experiment. A value of -100 means all cells are dead at the end of the experiment.
NCI-60 Human Tumor Cell Lines Screen was performed using the standard one-dose NCI protocol, which is described in more detail at https://dtp.cancer.gov/discovery_development/nci-60/default.htm.
Compounds with GIPRCNT values below 10 were considered active. Activity score was based on GIPRCNT using the following formula: […]
Score is 0 for GIPRCNT values of 100 or above, 50 for GIPRCNT values of 0, and 100 for GIPRCNT values of -100.

Row | SMILES | growth
1 | CS(=O)(=O)Nc1cccc(-c2ccc3ncnc(Nc4ccc(F)c(Cl)c4)c3c2)c1 | -23.6% (active)
2 | CN(C)c1ccc(/C=c2\s/c(=C\C(=O)C(C)(C)C)[nH]c2=O)cc1 | 78.1% (inactive)
3 | CCc1ccc(C2=C/C(=C/c3ccc(Cl)cc3)C(=O)N2CCc2ccc(S(N)(=O)=O)cc2)cc1 | 5.98% (active)
4 | COc1ccc(C[C@H](N)C(=O)N[C@@H]2[C@@H](CO)OC(n3cnc4c(N(C)C)ncnc43)[C@@H]2O)cc1 (stereo not given in full) | -68.7% (active)
5 | Cc1cn(-c2nc3c(c(NCc4ccccc4)n2)COCC3)c2cccc(C(N)=O)c12 | 69.5% [0.5 µM] (inactive)
6 | CC(C(C(=O)N1CCCCC1)N1CCCCC1)N1CCCCC1 (stereo not given) | 93.1% (inactive)
7 | C=CC(=O)NC(=O)Nc1ccccc1Cl | 6.09% (active)
8 | CCOC(=O)C(C)(CSSCC(C)(NC(=O)c1ccc2ccccc2c1)C(=O)OCC)NC(=O)c1ccc2ccccc2c1 (stereo not given) | 92.9% (inactive)
9 | c1ccc([Se]CCCN2CCN(CCC[Se]c3ccccc3)CC2)cc1 | 119% (inactive)
10 | CC1CCC(C(C)C)C(NN)C1 (stereo not given) | 70.9% (inactive)
11 | CCCCNc1cc(C(=O)O)cc(S(N)(=O)=O)c1Oc1ccccc1 | 102% (inactive)
12 | Nc1nccc2c1ccn2-c1ccc(NC(=O)c2ccc(N3CCOCC3)c(C(F)(F)F)c2)cc1 | 23.1% (inactive)
13 | O=C(Nc1ccc(-n2ccc3c(NC(=O)c4ccccc4)ncnc32)cc1)Nc1ccc(Cl)c(C(F)(F)F)c1 | -58.9% (active)
14 | O=C(N/N=C/c1ccccc1O)c1ccccc1O | 6.88% (active)
15 | O=C(CSc1nnc(-c2ccccc2)o1)Nc1ccc(C(=O)/C=C/c2ccccc2)cc1 | 65.2% (inactive)
16 | Cc1ccc(-c2cn3cc([N+](=O)[O-])ccc3n2)cc1 | 71.3% (inactive)
17 | O=C(Nc1cccc(-n2ccc3c(NC(=O)c4ccccc4)nccc32)c1)c1cc(N2CCOCC2)cc(C(F)(F)F)c1 | -47.5% (active)
18 | Nc1ncnc2c1ncn2C1OC(COC(c2ccccc2)(c2ccccc2)c2ccccc2)C(O)C1O (stereo not given) | 97.4% (inactive)
19 | c1ccc2c(c1)Oc1cccnc1-n1nccc1-2 | 99.7% (inactive)
20 | Cc1cc(SCc2ccc(Cl)cc2Cl)nc(SCc2ccc(Cl)cc2Cl)n1 | 89.1% (inactive)

Row | SMILES | growth
21 | CC(C)CNCC(=O)Nc1ccc(Cc2ccc(NC(=O)CNCC(C)C)cc2)cc1 | 48.3% (inactive)
22 | OCc1cn(-c2ccc(Cl)cc2)nc1-c1ccc(O)cc1 | 71.2% (inactive)
23 | C=C1C(=O)O[C@H]2[C@H]1CC/C(COC(=O)c1cccc3ccccc13)=C\CC[C@@]1(C)O[C@@H]21 | -84.5% (active)
24 | N#CC1=C(N)Oc2c(ccc3ccccc23)C1c1cc(=O)oc2ccc(Cl)cc12 (stereo not given) | 5.22% (active)
25 | Cc1ccc(=O)n(-c2ccc(Br)cc2F)c1 | 104% (inactive)
26 | O=c1nc(N2CCOCC2)oc2c(-c3cccc4ccccc34)cccc12 | 82% (inactive)
27 | Clc1ccc2c(NCCNc3nc(Cl)nc4ccccc34)ccnc2c1 | -84.6% (active)
28 | COc1ccc2c(c1)C(=O)/C(=C/c1cccc(OCC(=O)c3ccccc3)c1)O2 | -67.7% (active)
29 | Cc1ccc2c(c1)Nc1ccc(C)cc1C2(C)C | 68% (inactive)
30 | Cc1ccc(/C=C2/C(=O)Nc3cc(Cl)c(-c4csc(N)n4)cc32)cc1 | 33.7% (inactive)
31 | Cc1cc(NC(=O)c2cccc(C(F)(F)F)c2)ccc1-n1ccc2c(NC(=O)c3ccccc3)nccc21 | 85.6% (inactive)
32 | Oc1ccccc1/C=N/c1ccccn1 | 92% (inactive)
33 | O=C1/C(=C/c2cccc3cnccc23)Cc2cc(F)ccc21 | 78.4% (inactive)
34 | CCCc1nn2c(CCC(=O)c3nc4ccc([N+](=O)[O-])cc4[nH]3)nnc2s1 | 104% (inactive)
35 | CSc1ccc(C(=O)C[n+]2cccc(C)c2)cc1 | 110% (inactive)
36 | NC(N)=N/N=C/c1ccc([N+](=O)[O-])cc1 | 107% (inactive)
37 | C[C@]12CC[C@@H]3c4ccc(O)c(N)c4CC[C@H]3[C@@H]1CC[C@@H]2O | 82.6% (inactive)
38 | Cc1cc(N2CCOCC2)nc(N(CCNc2ccnc3cc(Cl)ccc23)Cc2ccco2)n1 | 13.9% (inactive)
39 | CC1(C)CC(=O)C2=C(C1)OC1=C(C(=O)CC(C)(C)C1)C2c1ccc(OCc2cn(-c3ccc(F)cc3F)nn2)cc1 | 77% (inactive)
40 | COc1ccc(C2CC(c3cc(Cl)c(C)cc3OC)=NN2c2ccc(S(N)(=O)=O)cc2)cc1OC (stereo not given) | 74.3% (inactive)
